This passage reports Potency and activity, negative = inhibition results from PubChem BioAssay (Tox21).

Molecules are shown by their SMILES. Values without a mark were called inactive. A call without a number means that no potency is given here. Calls of active or inactive are those of the source. Calls come from the whole dose curve; as a rule, active = well fitted inhibition curve with a large enough effect in the repeat runs (not every such curve was filed as active); inconclusive = weak or mixed curves; inactive = flat fitted curve, though single readings scatter.

Sequence of Thyrotropin-releasing hormone receptor (Homo sapiens) (P34981 whole entry, looked up): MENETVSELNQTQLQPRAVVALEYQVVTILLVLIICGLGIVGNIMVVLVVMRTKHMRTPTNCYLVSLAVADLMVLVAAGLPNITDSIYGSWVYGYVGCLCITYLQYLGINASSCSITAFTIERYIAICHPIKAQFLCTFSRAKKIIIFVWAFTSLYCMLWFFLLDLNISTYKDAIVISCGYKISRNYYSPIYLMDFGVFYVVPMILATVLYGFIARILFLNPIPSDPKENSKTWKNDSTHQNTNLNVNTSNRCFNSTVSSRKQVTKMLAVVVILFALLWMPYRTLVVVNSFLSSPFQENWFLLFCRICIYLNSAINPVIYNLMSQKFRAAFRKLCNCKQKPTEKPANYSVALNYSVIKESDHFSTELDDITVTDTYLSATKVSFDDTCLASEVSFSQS

This assay addresses Thyrotropin-releasing hormone receptor (Homo sapiens) (UniProt P34981). The assay can be described thus: qHTS assay to identify small molecule antagonists of the thyrotropin-releasing hormone receptor (TRHR) signaling pathway (AID 1346877). The note with it: TRHR-HEK293, TRH-induced calcium fluorescence, antagonist mode; series mostly up to 51.3 µM. An excerpt: National Center for Advancing Translational Sciences [NCATS]
NIH Chemical Genomics Center [NCGC]
U.S. Environmental Protection Agency [EPA]
National Institutes of Environmental Health Sciences [NIEHS]
National Toxicology Program [NTP]
U.S. Food and Drug Administration [FDA]
Thyrotropin-releasing hormone (TRH) receptor (TRHR) is a G-protein-coupled receptor which binds the tripeptide thyrotropin releasing hormone. TRHR is found in the brain and, when bound by TRH, acts (through phospholipase C) to increase intracellular inositol trisphosphate. It plays a crucial role in the anterior pituitary where it controls the synthesis and secretion of thyroid stimulating hormone and prolactin. The TRHR-Hek293 assay is a cell-based assay, and it has the potential to screen G protein-coupled receptors. A compound/drug can either activate (agonist) or suppress (antagonist) GPCRs that can be monitored by levels of intracellular calcium. In this assay, the Tox21 10K compound library was screened to identify potential TRHR antagonists.
Tox21 Assay Protocol Summary:
The TRHR-Hek293 cells were dispensed at 1500cells/4uL/well in 1536-well black-clear bottom plates using a Multidrop dispenser. After the assay plates were incubated at a 37 C/5% CO2 incubator for 18 hours, 4 uL of Dye-Loading Solution was added to each well. The plates were incubated at 37 C for 2 hours. For agonist mode, 23 nL of compounds dissolved in DMSO, positive controls or DMSO only was transferred to the assay plate by a pin tool. The fluorescence intensity in the plates was measured using FDSS 7000EX kinetic plate reader for 3 min at 1 sec intervals. For antagonist mode, 23 nL of compounds dissolved in DMSO, positive controls or DMSO only was transferred to the assay plate by a pin tool. After 5 min incubation at room temperature, 1 uL of TRH was added on the top of the cell/compound mixtures to achieve a final agonist concentration of 1 nM. The fluorescence intensity in the plates was measured using FDSS 7000EX kinetic plate reader for 3 min at 1 sec intervals. Each test compound was measured at 15 concentrations and in triplicates.
(In qHTS, concentration-response curves come from the screen itself.)
With `C[C@@H](N)[C@@H](O)c1ccccc1`, the Potency result was “inactive”.
Still for that read-out and setting: then `BrCCc1ccccc1`, with “inactive”; and `CCOC1Oc2ccc(OS(C)(=O)=O)cc2C1(C)C` (stereo not given), with “inactive”.
On to `NNCc1ccccc1`, for which the Potency entry is “inactive”.
Turning to `ClCCCCl`, the Potency result was “inactive”.
As for `CC(C)(C)c1cc(O)ccc1O`, the Potency entry is “inactive”.
As for `O=C(CCl)NCO`, the Potency result was “inactive”.
Consider `Clc1cc2c(cc1Cl)Oc1cc(Cl)c(Cl)cc1O2`, for which the activity, negative = inhibition is 2.75% [at 0.194 µM].
As for `CCNc1nc(Cl)nc(NC(C)(C)C)n1`, the Potency result was “inactive”.
Turning to `O=[N+]([O-])CCO`, the Potency entry was “inactive”.
Same read-out and setting: then `N#CN`, with “inactive”; and `NCCOS(=O)(=O)O`, with “inactive”.
For the compound `CCOc1cc(OP(=S)(OC)OC)nc(CC)n1`, the Potency result was “inactive”.
As to `c1cncc([C@@H]2CCCCN2)c1`, the Potency entry is “inactive”.
For the compound `CN1C(=O)COc2c(C(=O)NC3CN4CCC3CC4)cc(Cl)cc21` (stereo not given), the Potency result was “inactive”.
Consider `CCCCCCC(=O)CCCCCC/C=C/C[C@@H](O)[C@H](O)[C@@](N)(CO)C(=O)O`, for which the activity, negative = inhibition was 7.27% [at 10.5 µM].
As to `COC(=O)c1ccccc1CS(=O)(=O)NC(=O)Nc1nc(OC)cc(OC)n1`, the Potency result is “inactive”.
On the same count and under the same terms, then `S=C=S`, with “inactive”; and `O=C(O)c1c(Cl)ccc2cc(Cl)cnc12`, with “inactive”; and `O=C(NC(O)C(Cl)(Cl)Cl)NC(O)C(Cl)(Cl)Cl` (stereo not given), with “inactive”.
Take `CCC(=O)c1ccc(Cl)cc1`: the Potency result is “inactive”.
Still for that read-out and setting: then `O=C(O)CBr`, with “inactive”; and `NC(=O)OCCCc1ccccc1`, with “inactive”.
For the compound `O=C(O)C(Br)(Br)Br`, the Potency entry was “inactive”.
For `CCNP(=S)(OC)O/C(C)=C/C(=O)OC(C)C` (stereo not given), the Potency result was “inactive”.
As to `C=CC=O`, the Potency entry is “inactive”.
As to `C=CCN1CC[C@]23CCCC[C@H]2[C@H]1Cc1ccc(O)cc13`, the Potency entry is “inactive”.
For `CC1N=C(N)OC1c1ccccc1` (stereo not given), the Potency entry is “inactive”.
In the case of `CCCCOC(C)=O`, the Potency result is “inactive”.
As for `O=P(O)(O)c1ccccc1`, the Potency entry was “inactive”.
On to `CCC(C)C(C)(COC(N)=O)COC(N)=O` (stereo not given), for which the Potency result was “inactive”.
In the case of `O=S1(=O)OCCO1`, the Potency entry is “inactive”.
With `CN(CCO)CCO`, the Potency result is “inactive”.
With `CCCCCCCCBr`, the Potency result was “inactive”.
The same measure, in the same setting: the value for `[O-][Br+2]([O-])O` was “inactive”; that for `CCC1(CC)C(=O)C=CNC1=O` was “inactive”; that for `CCCOC(=O)Cc1ccc(OCC(=O)N(CC)CC)c(OC)c1` was “inactive”.
With `COc1ccccc1OC`, the Potency result is “inactive”.
On to `Nc1c(Cl)c(F)nc(OCC(=O)O)c1Cl`, for which the Potency result was “inactive”.
The same measure, in the same setting: the value for `CCOC(=O)Nc1cccc(OC(=O)Nc2ccccc2)c1` was “inactive”.
